Data on 24 compounds can be found in PubChem BioAssay.

A number with no mark means an inactive call. The list shows a part of the results. Active and inactive are the calls of the source. Rule as the data show it, unless noted: active = inhibition above about 28%; inactive = the rest.

The target in assay [1] is Photoreceptor-specific nuclear receptor (Homo sapiens) (UniProt Q9Y5X4). Nature of the assay: NR2E3 agonist confirmation in cells, cell-based, luminescence, CHO-S two-hybrid (AID 624378;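 active = average inhibition above a cutoff equal to the mean inhibition of all tested compounds plus one SD, cut at about 70% in these data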;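 also: 0% = DMSO in NR2E3 cells and 100% = DMSO in cells lacking NR2E3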). Conditions: CHO-S mammalian two-hybrid NR2E3-NCOR, luciferase luminescence; at 3.98 µM; hits give high values.
Assay [2] is described as follows: GAL4-VP16 reporter modulators, confirmation, counter-screen for NR2E3 agonist project, cell-based, luminescence, CHO-S, high throughput (AID 624379;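 active = mean inhibition above a cutoff equal to the average over all tested compounds plus one standard deviation, cut at about 70% in these data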;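 also: luciferase from a UAS reporter driven by GAL4-VP16 transactivation; 0% = DMSO with VP16-transfected cells and 100% = DMSO with cells lacking VP16; higher means less reporter light so more repression of VP16 activity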). The settings on record: CHO-S GAL4-VP16 luciferase reporter, at 3.98 µM, hits give high values. In general terms: The purpose of a counterscreen is to sort out artefacts and off-target activity.
Assay [3] can be described thus: StAR promoter reporter inhibitors, counter-screen for LRH-1 inverse agonist project, cell-based, luminescence, high throughput (AID 651611). The settings on record: StAR promoter luciferase reporter counterscreen, at 3.6 µM, hits give high values.
Assay [4] has as its target Nuclear receptor subfamily 5 group A member 2 (Homo sapiens) (UniProt O00482). Nature of the assay: LRH-1 (NR5A2) inverse agonists, retest, confirmation, cell-based, luminescence (AID 651613; in the data active = inhibition above about 42%;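 also: HEK293T cells co-transfected with LRH-1 and StAR promoter luciferase reporter; 0% = vehicle wells and 100% = parental cells lacking receptor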). Conditions: cell-based LRH-1 luciferase reporter, inverse agonism; at 3.6 µM; hits give high values. A general note: A reporter such as luciferase makes a cellular process visible.
For assay [5], the target named is Steroidogenic factor 1 (Homo sapiens) (UniProt Q13285). Nature of the assay: SF1 (NR5A1) inverse agonists, counter-screen for LRH-1 inverse agonist project, cell-based, luminescence, high throughput (AID 651614; in the data active = inhibition above about 44%;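 also: cells cotransfected with StAR promoter reporter and SF1 expression vector; 0% = vehicle on cells with receptor and 100% = vehicle on cells lacking receptor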). Conditions: cell-based SF1 luciferase reporter, at 3.6 µM, hits give high values.
Assay [6] can be described thus: VP16 transactivation reporter inhibitors, counter-screen for LRH-1 inverse agonist project, cell-based, luminescence, high throughput (AID 651615; in the data active = inhibition above about 33%). Conditions: Gal4-VP16 luciferase reporter cells, at 3.6 µM, hits give high values.
Assay [7] in a line: Gal4-VP16 luciferase reporter inhibitors, counter-screen for COUP-TFII antagonist project, cell-based, luminescence, HEK293 (AID 687007; in the data active = inhibition above about 13%). Conditions: at 8.5 µM, hits give high values.
Assay [8] concerns the target COUP transcription factor 2 (Homo sapiens) (UniProt P24468). Nature of the assay: NR2F2 transcriptional activity inhibitors, confirmation, cell-based, luciferase reporter, HEK293, triplicate (AID 687008;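 active = mean inhibition over three repeats above a set limit taken from the earlier primary screen, cut at about 38% in these data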;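 also: 100% = cells given the luciferase reporter alone without the COUP-TF2 vector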). Conditions: HEK293 NGFI-A luciferase reporter, luminescence; at 8.5 µM; hits give high values.

Nuclear receptor subfamily 5 group A member 2 (Homo sapiens), sequence (O00482 whole entry, looked up): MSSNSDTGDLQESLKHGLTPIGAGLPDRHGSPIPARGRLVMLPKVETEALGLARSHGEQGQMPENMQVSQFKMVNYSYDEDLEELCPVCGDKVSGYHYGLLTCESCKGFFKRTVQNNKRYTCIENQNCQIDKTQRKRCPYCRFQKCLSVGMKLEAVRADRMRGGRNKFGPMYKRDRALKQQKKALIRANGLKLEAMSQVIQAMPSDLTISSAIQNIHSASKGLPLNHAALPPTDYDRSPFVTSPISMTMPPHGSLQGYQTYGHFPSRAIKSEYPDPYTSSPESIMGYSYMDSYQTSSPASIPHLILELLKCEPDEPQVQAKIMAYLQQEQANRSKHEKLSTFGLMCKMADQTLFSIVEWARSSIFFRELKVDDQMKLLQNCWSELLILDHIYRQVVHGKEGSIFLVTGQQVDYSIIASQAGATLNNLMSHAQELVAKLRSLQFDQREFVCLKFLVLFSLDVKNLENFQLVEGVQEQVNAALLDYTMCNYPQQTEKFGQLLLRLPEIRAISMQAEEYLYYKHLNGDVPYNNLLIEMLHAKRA
Steroidogenic factor 1 (Homo sapiens), sequence (Q13285 whole entry, looked up, the tested form may be a part): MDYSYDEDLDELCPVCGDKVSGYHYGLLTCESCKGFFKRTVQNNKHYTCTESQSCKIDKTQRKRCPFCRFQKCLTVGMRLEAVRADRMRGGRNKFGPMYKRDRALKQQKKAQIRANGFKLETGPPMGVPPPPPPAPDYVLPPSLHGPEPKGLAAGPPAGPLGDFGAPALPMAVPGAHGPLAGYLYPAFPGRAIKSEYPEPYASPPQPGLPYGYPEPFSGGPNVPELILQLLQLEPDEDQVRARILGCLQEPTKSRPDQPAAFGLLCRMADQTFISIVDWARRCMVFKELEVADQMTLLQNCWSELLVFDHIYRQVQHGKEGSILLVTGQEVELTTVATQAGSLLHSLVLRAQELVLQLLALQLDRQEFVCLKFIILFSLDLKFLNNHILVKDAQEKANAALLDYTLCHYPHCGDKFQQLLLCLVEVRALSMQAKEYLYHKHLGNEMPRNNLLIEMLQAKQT
COUP transcription factor 2 (Homo sapiens), sequence (P24468 whole entry, looked up): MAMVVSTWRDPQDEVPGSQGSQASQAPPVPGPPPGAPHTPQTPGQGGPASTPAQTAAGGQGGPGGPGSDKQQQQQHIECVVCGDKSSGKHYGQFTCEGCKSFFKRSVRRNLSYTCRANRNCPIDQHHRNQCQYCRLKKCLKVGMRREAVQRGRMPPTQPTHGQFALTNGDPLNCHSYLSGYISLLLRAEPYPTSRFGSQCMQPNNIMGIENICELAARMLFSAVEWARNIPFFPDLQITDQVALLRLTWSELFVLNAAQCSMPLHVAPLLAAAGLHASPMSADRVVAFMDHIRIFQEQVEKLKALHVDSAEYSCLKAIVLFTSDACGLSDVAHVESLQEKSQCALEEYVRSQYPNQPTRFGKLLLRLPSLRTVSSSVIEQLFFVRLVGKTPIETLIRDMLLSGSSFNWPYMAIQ
Photoreceptor-specific nuclear receptor (Homo sapiens), sequence (Q9Y5X4 whole entry, looked up, the tested form may be a part): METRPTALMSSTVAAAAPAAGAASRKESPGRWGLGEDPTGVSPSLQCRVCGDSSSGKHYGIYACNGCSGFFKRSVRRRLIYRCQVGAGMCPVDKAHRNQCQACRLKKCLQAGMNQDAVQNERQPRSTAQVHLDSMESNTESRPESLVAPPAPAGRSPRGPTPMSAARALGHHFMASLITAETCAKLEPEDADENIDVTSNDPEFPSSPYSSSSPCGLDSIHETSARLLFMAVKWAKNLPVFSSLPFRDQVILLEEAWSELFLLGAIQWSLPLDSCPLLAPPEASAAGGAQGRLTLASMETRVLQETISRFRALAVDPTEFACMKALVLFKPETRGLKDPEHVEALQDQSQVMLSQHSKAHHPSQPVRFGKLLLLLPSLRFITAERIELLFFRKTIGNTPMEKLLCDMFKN

Usually inhibition stands for the drop in the measured response relative to a control, in per cent. Turning to `COc1ccc(CNc2ncnc3ccccc23)cc1`, the inhibition in assay [1] was 82.4% (active); in assay [2], 75.7% (active); in assay [3] it was 11.2%; in assay [4], 63.6% (active); in assay [5], 55.6% (active); in assay [6], 62.8% (active). Further, the inhibition in assay [7] is 0.55%; in assay [8], 47.6% (active).

In the case of `Cc1cc(OCC(=O)NC2CC2)c2c(C)cc(=O)oc2c1`, the inhibition in assay [3] is 18.9%; in assay [4], 65.5% (active); in assay [5], 58.2% (active); in assay [6], -8.04%.

Consider `COc1ccc(C(=O)C(C)Oc2cccc(NC(=O)c3cccc([N+](=O)[O-])c3)c2)cc1` (stereo not given), for which the inhibition in assay [3] was 1.27%; in assay [4], 35.4%; in assay [5] it was 44.1% (active); in assay [6], -5.28%.

`Cc1ccn2c(=O)nc(SCC(=O)Nc3ccc4c(c3)OCCO4)nc2c1`: the inhibition in assay [3] is -9.07%; in assay [4] it was 49.3% (active); in assay [5], 51% (active); in assay [6], -15.9%.

For `CC(=O)C1=C(c2cccc([N+](=O)[O-])c2)N(C(C)=O)n2c(C)nnc2S1`, the inhibition in assay [3] is 5.25%; in assay [4], 58.4% (active); in assay [5] it was 50.3% (active); in assay [6] it was -4.12%.

`Cc1ccc(S(=O)(=O)N2CCc3ccccc3CC2)cc1`: the inhibition in assay [3] was 39.2% (active); in assay [4], 66.3% (active); in assay [5] it was 56.7% (active); in assay [6] it was 53.9% (active).

With `Cc1cc2ccccn2c1C(=O)c1ccc([N+](=O)[O-])o1`, the inhibition in assay [3] is 41% (active); in assay [4], 68.3% (active); in assay [5], 62.2% (active); in assay [6], -0.71%.

Turning to `C=CCNc1sc(C(=O)c2ccccc2)c(N)c1C#N`, the inhibition in assay [3] is 13.8%; in assay [4] it was 43.6% (active); in assay [5], 47.7% (active); in assay [6], 6.37%.

Regarding `COc1cccc(-c2cc(C(=O)Nc3ccncc3)c3ccccc3n2)c1`, the inhibition in assay [3] is 9.54%; in assay [4], 35.2%; in assay [5], 39.4%; in assay [6], -5.71%.

Consider `COc1ccc(NC(=O)CSc2nc(N)c(-c3ccccc3)c(=O)[nH]2)cc1`, for which the inhibition was 9.25% in assay [3], 63.2% (active) in assay [4], 57.5% (active) in assay [5] and -7.75% in assay [6].

Consider `Cc1ccc(-c2nn3c(C)nnc3s2)cc1NC(=O)c1ccco1`, for which the inhibition was 7.12% in assay [3], 63.2% (active) in assay [4], 60.7% (active) in assay [5] and -12.3% in assay [6].

Consider `CCOCC(=O)Nc1ccc(S(=O)(=O)NCCc2ccccc2)cc1`, for which the inhibition is 10.5% in assay [3], 48.3% (active) in assay [4], 43.2% (active) in assay [5] and 11.4% in assay [6].

On to `CC(=O)Nc1ccc(NC(=O)CSc2nc(N)c(NC(=O)c3ccco3)c(=O)[nH]2)cc1`, for which the inhibition is 13.1% in assay [3], 51.4% (active) in assay [4], 48.4% (active) in assay [5] and -7.2% in assay [6].

As to `COc1cccc(C=Nc2ccc3c(c2)OCCO3)c1O`, the inhibition in assay [3] is -5.52%; in assay [4], -12%; in assay [5], -7.99%; in assay [6], -25.9%.

For `COc1ccc(S(=O)(=O)Nc2ccc(CC#N)cc2)cc1`, the inhibition in assay [3] is -4.36%; in assay [4], 31.7%; in assay [5], 29.7%; in assay [6] it was -0.34%.

In the case of `CCOc1ccc(CCNC(=O)COC(=O)c2ccc(OC)c(OC)c2OC)cc1OCC`, the inhibition in assay [3] is 11.7%; in assay [4], 53.8% (active); in assay [5] it was 55.5% (active); in assay [6], -6.44%.

Consider `Cc1c(C(=O)Nc2ccc(Cc3ccncc3)cc2)cccc1[N+](=O)[O-]`, for which the inhibition was -10.9% in assay [3], 56.2% (active) in assay [4], 49.9% (active) in assay [5] and 19.6% in assay [6].

Turning to `N#Cc1cc([N+](=O)[O-])ccc1NC(=O)COC(=O)C1CCC(=O)N1` (stereo not given), the inhibition in assay [3] is 15.6%; in assay [4], 53.7% (active); in assay [5], 48.9% (active); in assay [6] it was -3.83%.

As for `O=C(Nc1cc(Cl)ccc1-n1cncn1)c1ccc([N+](=O)[O-])o1`, the inhibition in assay [3] was 27%; in assay [4], 61.9% (active); in assay [5] it was 61.8% (active); in assay [6], -24.7%.

For the compound `Cc1onc(-c2ccccc2Cl)c1C(=O)O/N=C(\N)c1ccc([N+](=O)[O-])o1`, the inhibition in assay [3] was 10.8%; in assay [4], 66.3% (active); in assay [5] it was 62.5% (active); in assay [6], -5.99%.

In the case of `COc1ccc(CCNC(=O)c2ccc(CSc3ccc(Cl)cc3)o2)cc1OC`, the inhibition in assay [3] was -6.83%; in assay [4] it was 28.3%; in assay [5], 23.4%; in assay [6], 30.3%.

As to `COCCNc1ncnc2c1ncn2[C@H]1CN(CCc2ccccc2)C[C@@H](CO)O1`, the inhibition in assay [3] was 9.96%; in assay [4], 28.4%; in assay [5], 24.9%; in assay [6] it was 3.57%.

For `Cn1cnnc1SCC(=O)Nc1ccc(N2CCOCC2)cc1`, the inhibition in assay [3] is 7.69%; in assay [4] it was 59.5% (active); in assay [5], 34.5%; in assay [6], -9.61%.

In the case of `COC(=O)c1c(NC(=O)c2ccco2)sc2c1CCN(C(C)=O)C2`, the inhibition in assay [3] is 20%; in assay [4], 54.4% (active); in assay [5], 44.7% (active); in assay [6], -41%.
